Where “and” joins values, the source holds several entries; their conditions need not be identical. Equal values may be shown once. Results filed as inconclusive are left out. Where a structure was tested more than once in an assay, its records may differ in their call. Calls of active or inactive are those of the source. The calls were made as follows: active = hit-call score of the fitted dose curve at least 0.9, where 1 is the maximum; inconclusive = response in the unintended direction; inactive = score below 0.9.

Experimental findings from PubChem BioAssay (EPA / NIEHS) are described below.

Assay [1] has as its target Cellular tumor antigen p53 (Homo sapiens) (UniProt P04637). Kind of assay: TOX21_p53_BLA_p2_ratio: Tox21 HCT-116 p53 Agonism Beta-lactamase Assay, Ratio, Phase 2 (AID 2283592). In short, it runs like this: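 DMSO-normalized, positive-direction endpoint derived from the 460 nm/530 nm FRET ratio in HCT116 p53 beta-lactamase reporter cells exposed 16 h at 37C and loaded with CCF4-AM for 2 h.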

Assay [2] in a line: TOX21_p53_BLA_p3_viability: Viability Assessment in the Tox21 HCT-116 p53 Agonism Beta-lactamase Assay, Phase 3 (AID 2283593).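 Also: cells exposed to compound for 16 h before reading.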 In short, it runs like this:
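Cellular ATP was quantified by CellTiter-Glo luminescence, read after 30 min at room temperature. Beforehand, HCT116 cells (4000/well) received compound 5 h post-seeding, 217-fold diluted from DMSO, then incubated 16 h at 37C.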

Assay [3] concerns the target Cellular tumor antigen p53 (Homo sapiens) (UniProt P04637). Kind of assay: TOX21_p53_BLA_p3_ratio: Tox21 HCT-116 p53 Agonism Beta-lactamase Assay, Ratio, Phase 3 (AID 2283596). Put shortly: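 Cells were seeded at 4000/well, rested 5 h at 37C, then dosed with DMSO compound solutions (217-fold dilution) for 16 h. CCF4-AM substrate was loaded for 2 h at room temperature, and the 460/530 nm emission ratio was fitted for gain of signal versus DMSO.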

Assay [4] in a line: TOX21_p53_BLA_p4_viability: Viability Assessment in the Tox21 HCT-116 p53 Agonism Beta-lactamase Assay, Phase 4 (AID 2283597).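 Also: hits lower the luminescence signal meaning cytotoxicity.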 In short, it runs like this: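 In this multiplexed secondary endpoint, HCT116 cells (4000 per well, compound at 5 h, 16 h treatment) received CellTiter-Glo after the beta-lactamase read. Luminescence after 30 min RT reflects ATP, and falling signal marks cytotoxicity.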

The target in assay [5] is Cellular tumor antigen p53 (Homo sapiens) (UniProt P04637). Kind of assay: TOX21_p53_BLA_p5_ratio: Tox21 HCT-116 p53 Agonism Beta-lactamase Assay, Ratio, Phase 5 (AID 2283599). Put shortly: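 Beta-lactamase reporter ratio (blue 460 nm over green 530 nm, 405 nm excitation) after 2 h CCF4-AM loading, in HCT-116 cells exposed 16 h at 37 C to compounds pinned at 217-fold dilution. Increases relative to DMSO baseline scored.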
Chain of Cellular tumor antigen p53 (Homo sapiens) (P04637 whole entry, looked up): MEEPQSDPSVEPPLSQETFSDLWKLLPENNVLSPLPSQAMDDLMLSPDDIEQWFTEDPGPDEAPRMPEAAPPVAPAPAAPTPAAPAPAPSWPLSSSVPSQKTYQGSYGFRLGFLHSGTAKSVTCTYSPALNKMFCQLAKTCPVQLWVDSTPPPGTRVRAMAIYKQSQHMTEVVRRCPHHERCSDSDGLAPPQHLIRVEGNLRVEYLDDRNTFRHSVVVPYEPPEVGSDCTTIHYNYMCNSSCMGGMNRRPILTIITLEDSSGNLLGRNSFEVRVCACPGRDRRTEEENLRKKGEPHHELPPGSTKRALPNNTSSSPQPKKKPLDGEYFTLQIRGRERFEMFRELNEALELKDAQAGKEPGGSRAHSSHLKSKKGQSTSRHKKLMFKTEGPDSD

The nature of assay [6]: TOX21_p53_BLA_p5_viability: Viability Assessment in the Tox21 HCT-116 p53 Agonism Beta-lactamase Assay, Phase 5 (AID 2283600). Put shortly: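 Here cell health was gauged by ATP levels in wells holding 4000 cells, each treated 16 h with DMSO-delivered compounds at 217-fold dilution; reduced luminescence marked toxicity.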
Assay [7] addresses Cellular tumor antigen p53 (Homo sapiens) (UniProt P04637). Kind of assay: TOX21_p53_BLA_p4_ratio: Tox21 HCT-116 p53 Agonism Beta-lactamase Assay, Ratio, Phase 4 (AID 2283601). Put shortly:
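Signal is the blue/green (460nm/530nm) ratio of cleaved versus uncleaved CCF4-AM substrate, read after 2 h substrate loading. Cells were HCT116 carrying the p53-responsive beta-lactamase reporter, dosed 16 h at 37C, 5% CO2; CellTiter-Glo measured in parallel.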

For `NCCNCCN`, the result in assay [1], in assay [2], in assay [3], in assay [4], in assay [5] and in assay [6] was inactive. For the same compound, in assay [7], the outcome was inactive.
On to `O=C1c2ccccc2C(=O)N1SC1CCCCC1`, for which the AC50 is 81.1 µM (active) in assay [1]; 47.6 µM (active) and 86.6 µM (active) in assay [2]; 44.8 µM (active) in assay [5]; 76 µM (active) in assay [7]. Besides, the result in assay [1], in assay [5], in assay [6] and in assay [7] was inactive.
In the case of `CCCCNC(=O)NS(=O)(=O)c1ccc(C)cc1`, the outcome in assay [1], in assay [2], in assay [3], in assay [4], in assay [5] and in assay [6] was inactive. Besides, in assay [7], the outcome was inactive.
Consider `O=C(O)c1cccc(C(F)(F)F)c1`, for which the outcome in assay [1], in assay [2], in assay [3], in assay [4], in assay [5] and in assay [6] was inactive. In addition, the result in assay [7] was inactive.
As for `c1ccc2[nH]ccc2c1`, the outcome in assay [1], in assay [2], in assay [3], in assay [4], in assay [5] and in assay [6] was inactive. Also, the outcome in assay [7] was inactive.
On to `CCN(CC)CCOC(=O)c1ccc(N)cc1`, for which the outcome in assay [1], in assay [2], in assay [3], in assay [4], in assay [5] and in assay [6] was inactive. The outcome in assay [7] was inactive.
On to `OCCOCCOCCOCCO`, for which the result in assay [1], in assay [2], in assay [3], in assay [4], in assay [5] and in assay [6] was inactive. In assay [7], the result was inactive.
Regarding `COc1ccc(Nc2ccccc2)c(C)c1`, the outcome in assay [1], in assay [2], in assay [3], in assay [4], in assay [5] and in assay [6] was inactive. Further, the outcome in assay [7] was inactive.
On to `O=c1[nH]c(=O)n([C@H]2CCCO2)cc1F`, for which the outcome in assay [1], in assay [2], in assay [3], in assay [4], in assay [5] and in assay [6] was inactive. Moreover, in assay [7], the outcome was inactive.
For the compound `C[C@]12CC[C@H]3[C@@H](CCC4=CC(=O)CC[C@@]43C)[C@@H]1CC[C@@H]2C(=O)CO`, the result in assay [1], in assay [2], in assay [3], in assay [4], in assay [5] and in assay [6] was inactive. The result in assay [7] was inactive.
`CC(=O)[C@H]1CC[C@H]2[C@@H]3CC=C4C[C@@H](O)CC[C@]4(C)[C@H]3CC[C@]12C`: the result in assay [1], in assay [2], in assay [3], in assay [4], in assay [5] and in assay [6] was inactive. Moreover, the outcome in assay [7] was inactive.
As for `O=C(O)c1ccc(C(=O)O)cc1`, the result in assay [1], in assay [2], in assay [3], in assay [4], in assay [5] and in assay [6] was inactive. Moreover, in assay [7], the outcome was inactive.
For `N#Cc1ccccc1`, the result in assay [1], in assay [2], in assay [3], in assay [4], in assay [5] and in assay [6] was inactive. Moreover, the result in assay [7] was inactive.
As for `CC1(C)[C@@H]2CC[C@@]1(C)[C@H](O)C2`, the result in assay [1], in assay [2] and in assay [3] was inactive.
As to `Nc1cc(Cl)c(O)c(Cl)c1`, the result in assay [1], in assay [2], in assay [3], in assay [4], in assay [5] and in assay [7] was inactive.
In the case of `CC(C)c1ccc(C(C)C)cc1`, the result in assay [1], in assay [2], in assay [3], in assay [5], in assay [6] and in assay [7] was inactive.
Consider `CO[Si](C)(OC)c1ccccc1`, for which the outcome in assay [1], in assay [2], in assay [3], in assay [4], in assay [6] and in assay [7] was inactive.
On to `Cc1ncc([N+](=O)[O-])n1C`, for which the outcome in assay [1], in assay [2], in assay [3], in assay [6] and in assay [7] was inactive.
On to `O=C(Oc1ccccc1)c1ccc(O)cc1`, for which the result in assay [1], in assay [2], in assay [3], in assay [5], in assay [6] and in assay [7] was inactive.
For `CCN(CC)c1ccc(C(=C2C=CC(=[N+](CC)CC)C=C2)c2ccc(S(=O)(=O)O)cc2S(=O)(=O)[O-])cc1`, the result in assay [1] and in assay [3] was inactive. For the same compound, the AC50 is 23.1 µM (active) in assay [2], 46.1 µM (active) in assay [4] and 36.1 µM (active) in assay [6].
For the compound `CCCCCCCCCCCCCCCC(=O)OC[C@H](O)[C@H]1OC(=O)C(O)=C1O`, the outcome in assay [1], in assay [2], in assay [3], in assay [6] and in assay [7] was inactive.
In the case of `COCCOCCOCCOCCOCCO`, the outcome in assay [1], in assay [2], in assay [3], in assay [5] and in assay [7] was inactive.
Turning to `CCCc1c(OCCCOc2ccc(OCC(=O)O)cc2)ccc(C(C)=O)c1O`, the AC50 in assay [1] is 63.8 µM (active); in assay [5], 66.6 µM (active); in assay [6], 65.8 µM (active); in assay [7], 69.2 µM (active). The compound was classed as inactive in assay [2] and in assay [3].
As to `C[Si](O[Si](C)(C)C)O[Si](C)(C)C`, the result in assay [1], in assay [2], in assay [3], in assay [5], in assay [6] and in assay [7] was inactive.
Consider `OC[C@H]1O[C@H](O[C@]2(CCl)O[C@H](CCl)[C@@H](O)[C@@H]2O)[C@H](O)[C@@H](O)[C@H]1Cl`, for which the result in assay [1], in assay [2], in assay [3], in assay [5], in assay [6] and in assay [7] was inactive.
For `C=C(C)C(=O)NCCCN(C)C`, the outcome in assay [1], in assay [2], in assay [3], in assay [5], in assay [6] and in assay [7] was inactive.
On to `CC(C)C(C)(C)C(C)(C)C(C)(C)S`, for which the outcome in assay [1], in assay [2], in assay [3], in assay [5], in assay [6] and in assay [7] was inactive.
For the compound `CC(=O)O[C@]1(C(C)=O)CC[C@H]2[C@@H]3C[C@H](C)C4=CC(=O)CC[C@]4(C)[C@H]3CC[C@@]21C`, the result in assay [1], in assay [2], in assay [3], in assay [4], in assay [5] and in assay [7] was inactive.
As to `Clc1nc(C(Cl)(Cl)Cl)c(Cl)c(Cl)c1Cl`, the outcome in assay [1], in assay [2], in assay [3], in assay [5], in assay [6] and in assay [7] was inactive.
